Reference: PubChem BioAssay AID1159580 (chemical genetic matrix, 2015)
Out of some 5,500 compounds screened, about 2,000 (36%) were called active. Not shown: some 18% with an inconclusive outcome. Cut-off read from the data, not from the text of the source: active = normalized growth mostly below about 0.91 (no sharp cut-off); inconclusive = no clear call, values can overlap the other calls; inactive = mostly above about 0.92. The list shows a part of the results.

Assay: chemical genetic growth profiling, strain panel (AID 1159580);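 note: tested at 20 µM; growth read once vehicle control cultures reached saturation at 30 °C; 1 = growth at the plate median or of vehicle wells; lower values mean less growth of the strain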
Settings: growth OD

Measured: normalized growth

O=C(/C=C/c1ccccc1)c1ccc(O)cc1
active: S. cerevisiae deletion strains, locus YJR075W, strain HOC1, active compounds read low 0.681 | S. cerevisiae deletion strains, locus YKL009W, strain mrt4, active compounds read low 0.829 | S. cerevisiae deletion strains, locus YKL068W, active compounds read low 0.912 | S. cerevisiae deletion strains, locus YKL085W, strain MDH1 (second series), active compounds read low 0.923 | S. cerevisiae deletion strains, locus YKL085W, strain MDH1, active compounds read low 0.923 | S. cerevisiae deletion strains, locus YKL160W, strain elf1, active compounds read low 0.144 | S. cerevisiae deletion strains, locus YKR001C, strain vps1, active compounds read low 0.299 | S. cerevisiae deletion strains, locus YKR026C, strain gcn3, active compounds read low 0.292 | S. cerevisiae deletion strains, locus YKR091W, strain srl3, active compounds read low 0.509 | S. cerevisiae deletion strains, locus YLL001W, strain dnm1, active compounds read low 0.366 | S. cerevisiae deletion strains, locus YLL026W, active compounds read low 0.173 | S. cerevisiae deletion strains, locus YLL041C, strain sdh2, active compounds read low 0.218 | S. cerevisiae deletion strains, locus YLR027C, strain aat2, active compounds read low 0.0836 | S. cerevisiae deletion strains, locus YLR039C, strain RIC1, active compounds read low 0.202 | S. cerevisiae deletion strains, locus YLR058C, strain SHM2, active compounds read low 0.765 | S. cerevisiae deletion strains, locus YLR102C, strain apc9, active compounds read low 0.922 | S. cerevisiae deletion strains, locus YLR221C, strain rsa3, active compounds read low 0.0804 | S. cerevisiae deletion strains, locus YLR258W, strain gsy2, active compounds read low 0.237 | S. cerevisiae deletion strains, locus YLR262C, strain YPT6 (second series), active compounds read low 0.17 | S. cerevisiae deletion strains, locus YLR262C, strain YPT6, active compounds read low 0.248 | S. cerevisiae deletion strains, locus YLR268W, strain sec22, active compounds read low 0.723 | S. cerevisiae deletion strains, locus YLR320W, strain mms22, active compounds read low 0.0946 | S. cerevisiae deletion strains, locus YLR330W, strain CHS5, active compounds read low 0.59 | S. cerevisiae deletion strains, locus YLR342W, strain FKS1 (second series), active compounds read low 0.569 | S. cerevisiae deletion strains, locus YLR342W, strain FKS1, active compounds read low 0.193 | S. cerevisiae deletion strains, locus YLR357W, strain rsc2, active compounds read low 0.46 | S. cerevisiae deletion strains, locus YLR370C, strain arc18, active compounds read low 0.447 | S. cerevisiae deletion strains, locus YLR371W, strain rom2, active compounds read low 0.714 | S. cerevisiae deletion strains, locus YLR384C, strain iki3, active compounds read low 0.462 | S. cerevisiae deletion strains, locus YLR418C, strain cdc73, active compounds read low 0.301 | S. cerevisiae deletion strains, locus YML016C, strain PPZ1, active compounds read low 0.896 | S. cerevisiae deletion strains, locus YML032C, strain rad52, active compounds read low 0.814 | S. cerevisiae deletion strains, locus YML120C, strain ndi1, active compounds read low 0.0894 | S. cerevisiae deletion strains, locus YML124C, strain tub3, active compounds read low 0.913 | S. cerevisiae deletion strains, locus YMR058W, strain fet3, active compounds read low 0.0951 | S. cerevisiae deletion strains, locus YMR078C, strain ctf18, active compounds read low 0.676 | S. cerevisiae deletion strains, locus YMR125W, strain sto1, active compounds read low 0.101 | S. cerevisiae deletion strains, locus YMR129W, active compounds read low 0.222 | S. cerevisiae deletion strains, locus YMR205C, strain PFK2, active compounds read low 0.124 | S. cerevisiae deletion strains, locus YMR223W, strain ubp8, active compounds read low 0.852 | S. cerevisiae deletion strains, locus YMR231W, strain pep5, active compounds read low 0.512 | S. cerevisiae deletion strains, locus YMR263W, strain SAP30, active compounds read low 0.798 | S. cerevisiae deletion strains, locus YMR307W, strain GAS1, active compounds read low 0.401 | S. cerevisiae deletion strains, locus YNL067W, strain RPL9B, active compounds read low 0.719 | S. cerevisiae deletion strains, locus YNL071W, strain lat1, active compounds read low 0.0619 | S. cerevisiae deletion strains, locus YNL128W, strain TEP1, active compounds read low 0.734 | S. cerevisiae deletion strains, locus YNL153C, strain GIM3, active compounds read low 0.492 | S. cerevisiae deletion strains, locus YNL209W, strain ssb2, active compounds read low 0.593 | S. cerevisiae deletion strains, locus YNL233W, strain BNI4, active compounds read low 0.621 | S. cerevisiae deletion strains, locus YNL248C, strain rpa49, active compounds read low 0.0935 | S. cerevisiae deletion strains, locus YNL271C, strain bni1, active compounds read low 0.878 | S. cerevisiae deletion strains, locus YNL298W, strain CLA4, active compounds read low 0.824 | S. cerevisiae deletion strains, locus YNL307C, strain MCK1, active compounds read low 0.162 | S. cerevisiae deletion strains, locus YNL322C, strain KRE1 (second series), active compounds read low 0.231 | S. cerevisiae deletion strains, locus YNL322C, strain KRE1, active compounds read low 0.77 | S. cerevisiae deletion strains, locus YNR049C, strain mso1, active compounds read low 0.454 | S. cerevisiae deletion strains, locus YNR052C, strain pop2, active compounds read low 0.866 | S. cerevisiae deletion strains, locus YOL006C, strain TOP1, active compounds read low 0.347 | S. cerevisiae deletion strains, locus YOL147C, strain pex11, active compounds read low 0.706 | S. cerevisiae deletion strains, locus YOR001W, strain rrp6, active compounds read low 0.189 | S. cerevisiae deletion strains, locus YOR061W, strain CKA2, active compounds read low 0.877 | S. cerevisiae deletion strains, locus YOR069W, strain VPS5, active compounds read low 0.827 | S. cerevisiae deletion strains, locus YOR070C, strain gyp1, active compounds read low 0.26 | S. cerevisiae deletion strains, locus YOR080W, strain dia2, active compounds read low 0.514 | S. cerevisiae deletion strains, locus YOR083W, strain WHI5, active compounds read low 0.312 | S. cerevisiae deletion strains, locus YOR106W, strain vam3, active compounds read low 0.241 | S. cerevisiae deletion strains, locus YOR136W, strain idh2, active compounds read low 0.914 | S. cerevisiae deletion strains, locus YOR144C, strain elg1, active compounds read low 0.88 | S. cerevisiae deletion strains, locus YOR184W, strain ser1, active compounds read low 0.459 | S. cerevisiae deletion strains, locus YOR265W, strain rbl2, active compounds read low 0.295 | S. cerevisiae deletion strains, locus YOR270C, strain vph1, active compounds read low 0.143 | S. cerevisiae deletion strains, locus YOR290C, strain snf2, active compounds read low 0.14 | S. cerevisiae deletion strains, locus YOR316C, strain cot1, active compounds read low 0.917 | S. cerevisiae deletion strains, locus YPL051W, strain arl3, active compounds read low 0.213 | S. cerevisiae deletion strains, locus YPL055C, strain LGE1, active compounds read low 0.558 | S. cerevisiae deletion strains, locus YPL078C, strain atp4, active compounds read low 0.209 | S. cerevisiae deletion strains, locus YPL106C, strain sse1, active compounds read low 0.503 | S. cerevisiae deletion strains, locus YPL240C, strain hsp82, active compounds read low 0.149 | S. cerevisiae deletion strains, locus YPL241C, strain CIN2, active compounds read low 0.763 | S. cerevisiae deletion strains, locus YPR119W, strain clb2, active compounds read low 0.905 | S. cerevisiae deletion strains, locus YPR141C, strain kar3, active compounds read low 0.907 | S. cerevisiae deletion strains, locus YPR163C, strain tif3, active compounds read low 0.369 | S. cerevisiae deletion strains, locus YPR167C, strain met16, active compounds read low 0.898 | S. cerevisiae deletion strains, strain wtn01, active compounds read low 0.78 | S. cerevisiae strains, strain wild type, active compounds read low 0.518
inactive: S. cerevisiae deletion strains, locus YLR113W, strain HOG1, active compounds read low 0.964 | S. cerevisiae deletion strains, locus YNL183C, strain NPR1, active compounds read low 0.901 | S. cerevisiae deletion strains, locus YNL250W, strain rad50, active compounds read low 0.924 | S. cerevisiae deletion strains, locus YOL012C, strain htz1 0.327 | S. cerevisiae deletion strains, locus YOR231W, strain MKK1, active compounds read low 0.948 | S. cerevisiae deletion strains, locus YPL256C, strain CLN2, active compounds read low 0.978
